Screening results (PubChem)
RAM inhibit = inhibitors of the yeast RAM network, primary screen, dse1pr::URA3 reporter, 5-FOA selection. S. cerevisiae dse1pr::URA3 reporter, 5-FOA growth OD615, 2 d; analog-sensitive cbk1-as2 kinase mutant strain. inhibition, % at 50 µM. 1.8% of 190,000 active. AID 868, 2007;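 active = inhibition above a set limit, 3 SD over mean compound inhibition, cut at about 8.4% in these data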;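 also: 0% = DMSO-only wells with no growth and 100% = 10 µM 1-NA-PP1 full growth; inhibition rescues growth on 5-FOA so higher OD means more RAM inhibition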
L major viab = Leishmania major promastigote growth inhibition, primary screen; inhibition, % at 10 µM; Leishmania major promastigotes, resazurin fluorescence viability; 9% of 200,000 active; in the data active = inhibition above about 50%;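 also: promastigotes grown with compound for 44 hours at 28 °C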
WT yeast gro inh = growth inhibition of WT strain, primary screen, mitochondrial fusion inhibitor project, WT and mutant strains, chemical genetic; mitochondrial fusion phenotypic screen; inhibition, % at 10 µM; 2.1% of 190,000 active; AID 1362, 2008; in the data active = inhibition above about 58%; tested in S. cerevisiae
CHOP inh = inhibitors of CHOP promoter induction, primary screen, cell-based, unfolded protein response, luciferase reporter; CHO-K1 CHOP-promoter luciferase, tunicamycin-induced, 15-18 h; 3.8% of 220,000 active; AID 2732, 2010; inhibition, % at 10 µM;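 active = compounds that reduced the stress-induced luciferase reporter signal by more than about 70% of percent inhibition, limit read from the data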;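 also: 0% = tunicamycin plus vehicle and 100% = wells without tunicamycin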
Numbers without * were called inactive; · = no result given. In the library only some 13% were active in any assay of this set; here they are far more common.

SMILES	RAM inhibit	L major viab	WT yeast gro inh	CHOP inh
CCCc1nc2sc(C(=O)OCC)c(N)c2c2c1COC(C)(C)C2	5	5	-10	81*
CCOC(=O)CCCNC(=O)COC(=O)c1ccc(O)cc1	2	-4	4	-23
CCCNC1=C(N(C(C)=O)c2cccc(F)c2)C(=O)c2ccccc2C1=O	2	99*	53	-24
CCOc1cc(C(=O)Nc2ncn[nH]2)cc(OCC)c1OCC	0	-9	1	19
O=C(COC(=O)c1ccc(S(=O)(=O)NCc2ccco2)cc1)Nc1ccc(Cl)cn1	3	3	4	-1
C/C(=N\Nc1ccc(Cl)cc1)c1c(O)cc(C)oc1=O	-1	-4	20	8
COCCOC(=O)c1c(NC(=O)CNCc2ccco2)sc(C(N)=O)c1C	1	1	-8	-25
CC(C)c1ccc(O)c(NC(=O)c2cncc(Br)c2)c1	-1	2	1	-11
CC1(C)Cc2ccccc2C2=NNC(=O)C2=N1	0	100*	-24	23
Cn1nc(C(=O)Nc2cccc(C(F)(F)F)c2)ccc1=O	1	99*	15	-11
COc1ccc(S(=O)(=O)NC(CC(=O)N2CCc3ccccc32)c2ccco2)cc1 (stereo not given)	2	76*	15	43
O=C1CN(C(=O)c2ccco2)C(c2ccccc2)c2cc(Cl)ccc2N1 (stereo not given)	2	17	-30	1
CC1CCCN(CCCOc2ccc(Br)cc2Cl)C1 (stereo not given)	2	89*	18	-1
CCc1n[nH]c(=S)n1/N=C/c1ccc2c(c1)OCO2	2	-6	15	17
Cn1c(SCc2ccccc2Cl)nc2ccccc21	-1	3	2	10
COc1cc2nc(CN(C)Cc3ccc(OC)c(OC)c3OC)[nH]c(=O)c2cc1OC	4	9	0	-3
COc1cc(CNC(C)(C)CO)cc(Br)c1OCc1ccc(Cl)cc1	0	98*	41	11
CCOC(=O)C1CCN(Cc2ccc(F)c(Br)c2)CC1	1	77*	3	35
CC(C)(C)NC(=O)c1cccc(NC(=O)Cc2cccs2)c1	2	0	-6	19
CCCCc1nc2ccccc2c(=O)n1NC(=O)c1c(O)c2c(n(CC(C)C)c1=O)CCCC2	1	49	10	27
CCCCCn1c2c(c(=N)c3ccccc31)CCC2	·	·	·	-1
FC(F)(F)c1ccc(Oc2ccc3ccccc3c2Br)nc1	3	-4	81*	8
O=P(OC1CCCCC1)(OC1CCCCC1)C(O)c1c(Cl)cccc1Cl (stereo not given)	2	53*	71*	84*
CCN(CC)c1ccc(/C=N/N=C(c2ccccc2)c2ccccc2)c(O)c1	5	-1	0	32
COc1cc(Cl)c([C@@H]2C[C@H]3CN(c4ccccc4)C(=O)[C@]34CCCN24)cc1OC	1	-5	12	-16
SMILES	RAM inhibit	L major viab	WT yeast gro inh	CHOP inh
Cc1cc(C(=O)N2CCc3c([nH]c4ccccc34)C2c2cccc(Cl)c2)nn1C (stereo not given)	3	30	61*	92*
CCOC(=O)N1CCC2(CC1)C(C#N)=C(N)OC1=C2C(=O)CC(C)C1 (stereo not given)	1	-3	34	6
Cc1cc(C)nc(N2CCCC(CCC(=O)NCc3ccc(F)c(F)c3)C2)n1 (stereo not given)	-1	0	11	35
Cc1cc(C(=O)Nc2ccccc2)oc(=O)c1	·	·	·	9
O=C(O)/C=C/C(=O)NCc1csc2ccccc12	·	·	·	-7
COCCCNC(=O)CN1C(=O)/C(=C/c2ccccc2)Sc2ccccc21	·	·	·	26
C[C@@H](NC(=O)c1nc[nH]c1C(=O)N[C@@H](Cc1ccccc1)C(=O)OCc1ccccc1)c1ccccc1	8	4	-2	-8
COc1ccc(C2C(C(=O)c3ccccc3)=C(C)Nc3nc4ccccc4n32)cc1OC (stereo not given)	4	22	-10	7
O=C(Nc1nc(-c2ccccn2)cs1)c1ccc2c(c1)OCCO2	1	99*	69*	33
CC(C)CNC(=S)NC1CC2CCCC(C1)N2Cc1cccs1 (stereo not given)	0	94*	17	-3
O=C(Nc1ccc(Cl)cc1)N(Cc1cccnc1)Cc1ccco1	1	92*	17	64
CN(C)CCNC(=O)CNC(=S)N(Cc1ccccc1)Cc1ccccc1F	-1	-2	20	6
Cc1cccc(NC(=O)c2ccc(CN3CCN(Cc4ccccc4)CC3)cc2)c1	1	100*	8	-12
CCOc1cccc(-c2nnc3sc(COc4ccc(C)cc4)nn23)c1	7	-8	16	70*
CC(=O)c1ccc(N2CCN(C(=O)C3(S(=O)(=O)c4ccc(Cl)cc4)CC3)CC2)cc1	0	3	-3	55
O=C(N/N=C\c1ccc(Cl)cc1Cl)c1sccc1-n1cccc1	5	100*	14	65
Cn1c(SCc2ccccc2Cl)nc(C(F)(F)F)cc1=O	6	1	-10	74*
Cc1cccc2cc(CN(Cc3cccs3)C3(c4nnnn4C4CCCC4)CCCC3)c(=O)[nH]c12	3	73*	19	15
CNC(=S)NC1CC2CCC(C1)N2Cc1ccccc1 (stereo not given)	0	86*	8	-9
O=C(N/N=C/c1cc2c3c(c1O)CCCN3CCC2)c1ccccc1O	7	100*	5	53
CC1CC(C)CN(S(=O)(=O)c2ccc(C(=O)Nc3sccc3C(N)=O)cc2)C1 (stereo not given)	3	14	3	87*
COc1ccc(CNC(=O)COC(=O)CCCOc2ccc(Cl)cc2Cl)cc1	9.6*	-8	-6	27
O=C(Nc1ccc(-c2nc3c(ccc4ccccc43)o2)cc1)c1ccco1	2	-6	6	79*
CCOc1ccccc1N=CC1=C(O)CC(c2ccccc2)CC1=O (stereo not given)	11*	-5	10	24
Cc1cc(/C=C\c2nc(O)c([N+](=O)[O-])c(=O)[nH]2)c(C)n1-c1ccccc1	8.7*	-4	6	-3
Cc1nn2c(NCCCN(C)C)c3c(nc2c1-c1ccccc1)CCCC3	·	·	·	-2
CC(C)CN1CN(Cc2ccccc2)CNC1=S	1	-6	-5	13
c1ccc(-c2ccccc2OCCCN2CCCC2)cc1	0	48	6	22
O=C(COC(=O)c1nc(-c2ccccc2)n(-c2cccc(C(F)(F)F)c2)n1)NCc1cccs1	3	-3	5	31
